Four compounds from ChEMBL document CHEMBL1961873, “Compounds: GSK PKIS; Assays: Nanosyn kinase panel” (2012) can be followed below.

For assay [1], the target named is Tyrosine-protein kinase SYK (Homo sapiens) (UniProt P43405). Conditions: at 1 µM.
Assay [2] concerns the target T1, Tyrosine-protein kinase Tec (Homo sapiens) (UniProt P42680).
T1 sequence (whole entry): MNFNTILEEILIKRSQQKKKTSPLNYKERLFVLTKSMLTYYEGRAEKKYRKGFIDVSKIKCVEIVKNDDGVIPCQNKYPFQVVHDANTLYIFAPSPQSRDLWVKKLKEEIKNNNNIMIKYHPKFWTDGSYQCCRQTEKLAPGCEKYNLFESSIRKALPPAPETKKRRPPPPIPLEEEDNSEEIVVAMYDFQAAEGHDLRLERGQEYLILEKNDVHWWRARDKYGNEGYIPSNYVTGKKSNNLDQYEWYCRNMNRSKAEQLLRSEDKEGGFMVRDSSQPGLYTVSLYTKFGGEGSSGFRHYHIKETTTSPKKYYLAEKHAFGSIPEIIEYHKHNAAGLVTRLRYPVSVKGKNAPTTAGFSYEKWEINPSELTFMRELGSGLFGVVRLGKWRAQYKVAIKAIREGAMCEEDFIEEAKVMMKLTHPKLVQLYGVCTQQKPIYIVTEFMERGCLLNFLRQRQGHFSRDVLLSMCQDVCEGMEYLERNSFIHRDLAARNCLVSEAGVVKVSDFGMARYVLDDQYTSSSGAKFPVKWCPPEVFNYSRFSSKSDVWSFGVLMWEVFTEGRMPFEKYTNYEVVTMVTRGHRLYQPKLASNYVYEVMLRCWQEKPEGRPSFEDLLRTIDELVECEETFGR
Conditions: at 0.1 µM.

The target of assay [3] is T1, Tyrosine-protein kinase Tec (Homo sapiens). Conditions: at 1 µM.
Assay [4] concerns the target Angiopoietin-1 receptor (Homo sapiens) (UniProt Q02763). Conditions: at 0.1 µM.
Assay [5] shares this target. Conditions: at 1 µM.
Assay [6] deals with T2, Non-receptor tyrosine-protein kinase TNK1 (Homo sapiens) (UniProt Q13470).
T2 sequence (whole entry): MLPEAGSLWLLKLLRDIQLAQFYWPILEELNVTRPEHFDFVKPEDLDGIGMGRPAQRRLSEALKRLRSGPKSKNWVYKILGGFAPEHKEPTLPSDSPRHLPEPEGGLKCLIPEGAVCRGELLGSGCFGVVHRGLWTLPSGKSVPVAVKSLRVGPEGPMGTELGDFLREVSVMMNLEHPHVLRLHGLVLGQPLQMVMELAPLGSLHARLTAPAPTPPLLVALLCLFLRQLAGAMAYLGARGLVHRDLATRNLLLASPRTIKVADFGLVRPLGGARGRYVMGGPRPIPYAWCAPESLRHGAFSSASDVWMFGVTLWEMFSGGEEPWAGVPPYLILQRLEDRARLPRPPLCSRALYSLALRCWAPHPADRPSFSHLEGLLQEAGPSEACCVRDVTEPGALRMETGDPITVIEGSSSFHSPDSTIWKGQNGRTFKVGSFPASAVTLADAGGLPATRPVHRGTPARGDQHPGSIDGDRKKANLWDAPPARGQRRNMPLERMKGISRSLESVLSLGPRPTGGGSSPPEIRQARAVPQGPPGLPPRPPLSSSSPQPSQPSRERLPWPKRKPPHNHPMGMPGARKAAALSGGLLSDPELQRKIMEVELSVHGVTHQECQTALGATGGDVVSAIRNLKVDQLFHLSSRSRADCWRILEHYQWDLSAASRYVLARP
Conditions: at 0.1 µM.

The target of assay [7] is T2, Non-receptor tyrosine-protein kinase TNK1 (Homo sapiens). Conditions: at 1 µM.
Assay [8] deals with Activated CDC42 kinase 1 (Homo sapiens) (UniProt Q07912). Conditions: at 0.1 µM.
Assay [9] shares this target. Conditions: at 1 µM.
The target in assay [10] is High affinity nerve growth factor receptor (Homo sapiens) (UniProt P04629). Conditions: at 0.1 µM.
Assay [11] has the same target. Conditions: at 1 µM.
The target of assay [12] is BDNF/NT-3 growth factors receptor (Homo sapiens) (UniProt Q16620). Conditions: at 0.1 µM.
Assay [13] shares this target. Conditions: at 1 µM.
Assay [14] deals with NT-3 growth factor receptor (Homo sapiens) (UniProt Q16288). Conditions: at 0.1 µM.
For assay [15] the target is unchanged. Conditions: at 1 µM.
The target in assay [16] is T3, Tyrosine-protein kinase TXK (Homo sapiens) (UniProt P42681).
T3 sequence (whole entry): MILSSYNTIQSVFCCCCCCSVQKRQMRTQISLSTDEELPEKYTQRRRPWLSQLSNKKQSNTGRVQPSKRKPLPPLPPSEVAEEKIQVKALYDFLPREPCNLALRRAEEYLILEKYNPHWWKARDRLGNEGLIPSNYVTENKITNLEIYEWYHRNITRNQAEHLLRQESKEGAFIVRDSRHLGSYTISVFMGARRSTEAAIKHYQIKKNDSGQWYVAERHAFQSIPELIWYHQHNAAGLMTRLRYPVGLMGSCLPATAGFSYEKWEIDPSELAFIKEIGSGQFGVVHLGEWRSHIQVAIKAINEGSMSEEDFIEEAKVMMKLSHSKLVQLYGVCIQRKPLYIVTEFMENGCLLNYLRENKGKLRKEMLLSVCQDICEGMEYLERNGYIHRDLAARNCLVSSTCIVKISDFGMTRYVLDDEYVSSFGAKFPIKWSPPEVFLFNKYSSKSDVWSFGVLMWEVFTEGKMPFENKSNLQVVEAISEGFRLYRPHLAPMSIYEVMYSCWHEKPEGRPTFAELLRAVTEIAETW
Conditions: at 0.1 µM.

The target of assay [17] is T3, Tyrosine-protein kinase TXK (Homo sapiens). Conditions: at 1 µM.
Assay [18] deals with Non-receptor tyrosine-protein kinase TYK2 (Homo sapiens) (UniProt P29597). Conditions: at 0.1 µM.
Assay [19] deals with T4, Dual specificity protein kinase TTK (Homo sapiens) (UniProt P33981).
T4 sequence (whole entry): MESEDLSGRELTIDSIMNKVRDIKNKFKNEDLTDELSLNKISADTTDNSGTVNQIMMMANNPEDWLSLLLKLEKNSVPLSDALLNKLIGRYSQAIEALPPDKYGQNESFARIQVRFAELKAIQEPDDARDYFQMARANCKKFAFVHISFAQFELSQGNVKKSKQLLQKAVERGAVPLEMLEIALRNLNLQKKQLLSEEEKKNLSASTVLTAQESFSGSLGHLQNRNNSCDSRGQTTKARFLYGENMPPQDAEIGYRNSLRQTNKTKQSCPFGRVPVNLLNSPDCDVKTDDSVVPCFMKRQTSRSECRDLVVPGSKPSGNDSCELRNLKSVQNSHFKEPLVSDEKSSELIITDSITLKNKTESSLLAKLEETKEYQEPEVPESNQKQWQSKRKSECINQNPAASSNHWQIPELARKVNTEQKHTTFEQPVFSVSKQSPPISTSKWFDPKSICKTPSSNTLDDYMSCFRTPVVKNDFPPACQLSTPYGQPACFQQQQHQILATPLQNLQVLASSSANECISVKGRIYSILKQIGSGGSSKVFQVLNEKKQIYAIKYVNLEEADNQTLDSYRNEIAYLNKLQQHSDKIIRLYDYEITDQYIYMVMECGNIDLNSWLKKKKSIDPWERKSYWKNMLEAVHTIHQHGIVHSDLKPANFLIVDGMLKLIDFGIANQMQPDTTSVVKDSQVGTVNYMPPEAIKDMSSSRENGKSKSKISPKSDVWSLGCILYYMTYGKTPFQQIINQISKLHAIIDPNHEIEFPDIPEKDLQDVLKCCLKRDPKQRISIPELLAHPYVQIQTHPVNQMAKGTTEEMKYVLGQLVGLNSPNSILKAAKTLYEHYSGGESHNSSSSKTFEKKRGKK
Conditions: at 1 µM.

The target of assay [20] is T5, Aurora kinase A (Homo sapiens) (UniProt O14965).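 Also: each reported value is a mean percent inhibition of Aurora-A.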
T5 sequence (whole entry): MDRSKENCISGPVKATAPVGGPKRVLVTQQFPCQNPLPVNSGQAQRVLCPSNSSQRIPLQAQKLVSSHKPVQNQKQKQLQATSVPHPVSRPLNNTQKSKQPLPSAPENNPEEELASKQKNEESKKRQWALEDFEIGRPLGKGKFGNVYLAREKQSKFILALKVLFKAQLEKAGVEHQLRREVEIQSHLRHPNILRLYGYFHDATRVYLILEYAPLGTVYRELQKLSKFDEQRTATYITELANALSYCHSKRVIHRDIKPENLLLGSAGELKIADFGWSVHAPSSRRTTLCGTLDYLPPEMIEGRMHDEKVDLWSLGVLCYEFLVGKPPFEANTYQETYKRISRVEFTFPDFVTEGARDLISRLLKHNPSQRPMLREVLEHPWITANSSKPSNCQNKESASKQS
Conditions: at 0.1 µM.

Activated CDC42 kinase 1 (Homo sapiens), sequence (Q07912 whole entry, looked up): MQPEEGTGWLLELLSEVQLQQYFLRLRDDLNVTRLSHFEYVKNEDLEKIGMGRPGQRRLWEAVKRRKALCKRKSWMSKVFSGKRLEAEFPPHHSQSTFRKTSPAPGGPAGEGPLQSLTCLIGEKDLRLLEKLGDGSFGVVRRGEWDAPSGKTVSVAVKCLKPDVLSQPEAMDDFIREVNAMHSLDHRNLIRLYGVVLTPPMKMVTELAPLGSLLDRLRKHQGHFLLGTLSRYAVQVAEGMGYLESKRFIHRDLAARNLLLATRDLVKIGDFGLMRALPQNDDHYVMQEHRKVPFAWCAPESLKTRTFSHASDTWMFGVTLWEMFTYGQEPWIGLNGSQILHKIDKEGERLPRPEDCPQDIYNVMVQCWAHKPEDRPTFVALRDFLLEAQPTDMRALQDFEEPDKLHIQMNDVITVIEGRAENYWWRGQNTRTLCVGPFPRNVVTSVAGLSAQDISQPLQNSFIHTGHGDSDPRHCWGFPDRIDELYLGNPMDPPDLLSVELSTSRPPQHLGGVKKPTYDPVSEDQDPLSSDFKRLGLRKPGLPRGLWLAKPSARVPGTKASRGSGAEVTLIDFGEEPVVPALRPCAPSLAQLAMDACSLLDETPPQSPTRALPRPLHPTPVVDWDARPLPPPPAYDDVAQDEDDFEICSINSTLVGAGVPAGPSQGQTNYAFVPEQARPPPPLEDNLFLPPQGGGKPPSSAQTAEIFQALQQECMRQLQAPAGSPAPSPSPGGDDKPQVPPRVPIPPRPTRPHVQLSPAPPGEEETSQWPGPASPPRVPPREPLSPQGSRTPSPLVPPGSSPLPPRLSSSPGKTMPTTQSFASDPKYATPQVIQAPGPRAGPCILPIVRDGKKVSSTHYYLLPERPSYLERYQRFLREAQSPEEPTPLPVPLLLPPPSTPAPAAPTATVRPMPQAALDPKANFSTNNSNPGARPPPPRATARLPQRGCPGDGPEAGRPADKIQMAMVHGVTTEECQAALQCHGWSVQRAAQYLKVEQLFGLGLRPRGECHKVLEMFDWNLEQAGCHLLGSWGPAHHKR
Angiopoietin-1 receptor (Homo sapiens), sequence (Q02763 whole entry): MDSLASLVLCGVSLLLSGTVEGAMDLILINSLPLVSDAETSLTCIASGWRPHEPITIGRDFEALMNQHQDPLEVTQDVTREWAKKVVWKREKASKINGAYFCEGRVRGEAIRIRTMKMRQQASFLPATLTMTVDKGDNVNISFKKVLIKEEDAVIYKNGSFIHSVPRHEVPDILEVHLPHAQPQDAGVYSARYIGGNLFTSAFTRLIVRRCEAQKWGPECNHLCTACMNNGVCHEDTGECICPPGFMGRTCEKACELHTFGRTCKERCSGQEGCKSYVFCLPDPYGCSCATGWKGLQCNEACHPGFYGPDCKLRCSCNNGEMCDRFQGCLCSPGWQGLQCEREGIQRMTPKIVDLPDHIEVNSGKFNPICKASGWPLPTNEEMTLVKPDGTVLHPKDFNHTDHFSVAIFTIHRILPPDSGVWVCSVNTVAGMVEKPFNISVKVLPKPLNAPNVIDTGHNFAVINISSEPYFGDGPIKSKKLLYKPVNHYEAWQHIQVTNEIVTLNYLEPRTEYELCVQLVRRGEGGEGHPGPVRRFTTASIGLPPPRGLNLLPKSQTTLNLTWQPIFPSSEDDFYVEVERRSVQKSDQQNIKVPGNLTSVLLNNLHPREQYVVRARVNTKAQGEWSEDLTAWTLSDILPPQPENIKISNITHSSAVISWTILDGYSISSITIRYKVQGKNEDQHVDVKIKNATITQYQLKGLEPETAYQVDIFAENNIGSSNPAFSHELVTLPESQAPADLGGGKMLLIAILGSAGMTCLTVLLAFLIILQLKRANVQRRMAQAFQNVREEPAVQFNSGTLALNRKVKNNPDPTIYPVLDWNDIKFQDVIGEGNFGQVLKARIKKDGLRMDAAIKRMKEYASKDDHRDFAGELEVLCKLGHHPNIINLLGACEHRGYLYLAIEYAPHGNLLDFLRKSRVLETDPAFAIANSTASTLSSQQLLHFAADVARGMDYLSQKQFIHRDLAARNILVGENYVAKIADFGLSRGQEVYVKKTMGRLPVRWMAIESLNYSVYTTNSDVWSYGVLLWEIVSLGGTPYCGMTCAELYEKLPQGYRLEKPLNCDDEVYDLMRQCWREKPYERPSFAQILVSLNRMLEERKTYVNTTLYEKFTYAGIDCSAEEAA
High affinity nerve growth factor receptor (Homo sapiens), sequence (P04629 33-796 limits assumed): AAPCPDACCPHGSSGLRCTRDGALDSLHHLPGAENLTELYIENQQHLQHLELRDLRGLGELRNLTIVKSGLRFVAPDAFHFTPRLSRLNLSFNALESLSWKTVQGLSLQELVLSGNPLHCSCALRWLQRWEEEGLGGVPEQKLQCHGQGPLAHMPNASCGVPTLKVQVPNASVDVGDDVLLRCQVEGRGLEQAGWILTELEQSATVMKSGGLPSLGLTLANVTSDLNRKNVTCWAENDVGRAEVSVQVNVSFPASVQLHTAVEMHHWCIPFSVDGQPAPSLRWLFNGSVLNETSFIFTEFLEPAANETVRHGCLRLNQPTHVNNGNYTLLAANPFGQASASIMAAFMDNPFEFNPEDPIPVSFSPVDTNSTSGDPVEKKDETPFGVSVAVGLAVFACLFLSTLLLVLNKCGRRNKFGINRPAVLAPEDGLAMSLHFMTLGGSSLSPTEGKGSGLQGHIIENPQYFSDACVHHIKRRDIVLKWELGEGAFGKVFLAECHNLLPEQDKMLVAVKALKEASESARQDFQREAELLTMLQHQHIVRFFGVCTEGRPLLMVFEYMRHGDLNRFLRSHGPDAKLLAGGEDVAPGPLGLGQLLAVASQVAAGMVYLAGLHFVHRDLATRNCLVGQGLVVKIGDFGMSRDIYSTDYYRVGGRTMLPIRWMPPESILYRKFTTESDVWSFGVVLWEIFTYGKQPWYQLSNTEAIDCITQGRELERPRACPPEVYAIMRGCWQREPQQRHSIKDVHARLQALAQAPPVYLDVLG
NT-3 growth factor receptor (Homo sapiens), sequence (Q16288 32-839 limits assumed): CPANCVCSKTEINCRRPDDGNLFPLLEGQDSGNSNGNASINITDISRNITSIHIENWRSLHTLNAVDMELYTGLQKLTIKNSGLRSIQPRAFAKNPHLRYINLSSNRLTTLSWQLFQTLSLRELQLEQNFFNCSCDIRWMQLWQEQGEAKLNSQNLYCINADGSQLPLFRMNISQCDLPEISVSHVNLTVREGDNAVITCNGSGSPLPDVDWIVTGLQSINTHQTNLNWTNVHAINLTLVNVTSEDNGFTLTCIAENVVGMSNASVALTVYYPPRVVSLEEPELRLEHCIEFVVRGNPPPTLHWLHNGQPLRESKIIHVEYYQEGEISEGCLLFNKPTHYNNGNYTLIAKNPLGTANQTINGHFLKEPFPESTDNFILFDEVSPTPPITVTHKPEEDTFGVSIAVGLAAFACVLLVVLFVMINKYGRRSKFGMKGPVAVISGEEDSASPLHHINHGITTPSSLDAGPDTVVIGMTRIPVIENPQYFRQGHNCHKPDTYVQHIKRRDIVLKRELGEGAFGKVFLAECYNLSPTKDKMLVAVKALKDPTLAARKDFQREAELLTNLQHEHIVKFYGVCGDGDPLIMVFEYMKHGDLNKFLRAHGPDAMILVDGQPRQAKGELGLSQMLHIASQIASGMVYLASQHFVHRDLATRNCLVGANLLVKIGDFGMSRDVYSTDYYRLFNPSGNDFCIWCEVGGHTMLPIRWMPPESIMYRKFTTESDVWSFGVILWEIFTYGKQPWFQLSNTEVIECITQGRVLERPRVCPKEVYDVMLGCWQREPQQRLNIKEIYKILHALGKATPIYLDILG
BDNF/NT-3 growth factors receptor (Homo sapiens), sequence (Q16620 32-822 limits assumed): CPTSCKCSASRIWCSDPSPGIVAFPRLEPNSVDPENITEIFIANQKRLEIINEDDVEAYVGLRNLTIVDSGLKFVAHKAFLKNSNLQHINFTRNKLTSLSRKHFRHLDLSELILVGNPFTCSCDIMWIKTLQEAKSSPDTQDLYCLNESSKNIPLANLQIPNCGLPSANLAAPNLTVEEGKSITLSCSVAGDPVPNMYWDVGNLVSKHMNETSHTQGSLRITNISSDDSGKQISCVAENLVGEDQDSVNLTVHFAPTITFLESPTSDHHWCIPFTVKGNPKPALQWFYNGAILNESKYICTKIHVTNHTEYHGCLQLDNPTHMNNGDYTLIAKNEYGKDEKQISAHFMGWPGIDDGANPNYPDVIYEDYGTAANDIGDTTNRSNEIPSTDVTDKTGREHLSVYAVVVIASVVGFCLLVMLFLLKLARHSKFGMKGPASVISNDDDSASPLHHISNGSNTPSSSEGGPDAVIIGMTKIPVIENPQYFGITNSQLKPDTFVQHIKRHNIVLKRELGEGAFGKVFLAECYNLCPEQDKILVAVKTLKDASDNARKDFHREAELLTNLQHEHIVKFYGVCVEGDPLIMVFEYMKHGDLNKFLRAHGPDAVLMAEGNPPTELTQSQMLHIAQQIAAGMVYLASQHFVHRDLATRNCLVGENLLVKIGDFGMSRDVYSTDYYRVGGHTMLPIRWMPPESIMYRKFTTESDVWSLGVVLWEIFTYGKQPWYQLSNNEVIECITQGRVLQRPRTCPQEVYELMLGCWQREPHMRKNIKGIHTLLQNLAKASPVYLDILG

For the compound `Fc1ccc(-c2ncn(CCCN3CCOCC3)c2-c2ccncc2)cc1`, the inhibition in assay [1] is -1.02%; in [2], -0.04%; in [3], 2.36%; in [4], 1.37%; in assay [5] it was 1.99%; in assay [6], 0.29%. For the same compound, the inhibition in assay [7] was -6.97%; in assay [8], -0.82%; in assay [9] it was -1.72%; in assay [10], -2.6%; in [11], -2.74%; in assay [12] it was -0.51%. Further, the inhibition in assay [13] is -1.43%; in assay [14], -0.42%; in [15], -2.77%; in [16], 1.42%; in assay [17], 2%; in assay [18], 1.6%. Also, the inhibition in [19] was 5.54%; in assay [20] it was -0.48%.

As to `COc1cc2ncn(-c3cc(OCCc4ccccc4)c(C(N)=O)s3)c2cc1OC`, the inhibition in assay [1] was -0.89%; in [2], 2.52%; in [3], 4.4%; in [4], 3.5%; in [5] it was 14.9%; in [6], 2.85%. The inhibition in [7] worked out at 13.5%; in assay [8], 0.78%; in assay [9], 2.21%; in assay [10], 1.42%; in [11] it was 3.49%; in [12], 1.14%. The inhibition in [13] was 8.57%; in [14], 2.85%; in assay [15], 14.7%; in assay [16], 2.33%; in assay [17] it was 3.1%; in [18], -3.55%. Moreover, the inhibition was 6.73% in [19] and 2.54% in [20].

With `C[C@@H](Oc1cc(-n2cnc3ccc(OCC4CCN(C)CC4)cc32)sc1C(N)=O)c1ccccc1Cl`, the inhibition in assay [1] turned out to be 2.34%; in [2], 6.45%; in assay [3] it was 6.29%; in assay [4], 4.83%; in assay [5], 19.8%; in [6] it was 7.13%. Moreover, the inhibition turned out to be 26.1% in assay [7]; 3.05% in assay [8]; 19.8% in [9]; 1.86% in assay [10]; 5.94% in assay [11]; 3.02% in assay [12]. Also, the inhibition in [13] is 10.1%; in assay [14], 4.35%; in assay [15], 10.4%; in assay [16] it was 5.54%; in assay [17], 8.91%; in assay [18], -2.69%. The inhibition in assay [19] worked out at 43.2%; in assay [20], 3.84%.

In the case of `O=C1Nc2ccccc2/C1=C/Nc1ccc(-n2cncn2)cc1`, the inhibition is -1.86% in [1]; 3.72% in assay [2]; 5.42% in assay [3]; 0.76% in [4]; 4.4% in assay [5]; 2.41% in assay [6]. Besides, the inhibition came to 14% in assay [7]; 0.63% in assay [8]; 2.83% in assay [9]; 6.94% in assay [10]; 44.2% in assay [11]; 11.7% in assay [12]. The inhibition in assay [13] was 56.5%; in assay [14], 12.5%; in assay [15], 58.4%; in [16] it was 3.04%; in assay [17], 5.07%; in assay [18], -4.51%. For the same compound, the inhibition is 47.9% in assay [19] and 4.13% in assay [20].
